Data reported in the supplement of paper PMC11732987, “Enantioselective OTUD7B fragment discovery through chemoproteomics screening and high-throughput optimisation” (Communications Chemistry, 2025).

Experiments:
Test in all cases: log2 ratio of Biotin-Ahx-Ub-VS probe labelling (fragment/DMSO); higher = less target engagement (more negative = stronger competition), active = hit call of the paper (q ≤ 0.05, log2 ratio ≤ -1)
Settings in all cases: compound concentration: 200 uM; treatment time: 3 h
[1] = target: T1, OTUD6B (UniProt Q8N6M0)
T1 sequence (whole entry): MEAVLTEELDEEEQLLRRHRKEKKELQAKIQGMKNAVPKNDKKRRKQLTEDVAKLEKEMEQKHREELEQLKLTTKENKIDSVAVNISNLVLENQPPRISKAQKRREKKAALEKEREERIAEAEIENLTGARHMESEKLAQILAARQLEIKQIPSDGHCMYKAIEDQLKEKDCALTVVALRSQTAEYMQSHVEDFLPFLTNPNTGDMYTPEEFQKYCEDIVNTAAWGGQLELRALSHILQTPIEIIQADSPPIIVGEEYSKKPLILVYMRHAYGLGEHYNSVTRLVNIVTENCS
Procedure, shortened: (§1)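 Using Biotin-Ahx-Ub-VS at 0.5 µM final for 1 h, DUBs were labelled in HEK293T lysate (495 µg per sample) that had first been treated in triplicate with fragment at 200 µM or vehicle for 3 h. NeutrAvidin enrichment, LysC and trypsin digestion and diaPASEF LC-MS/MS followed. Spectronaut label-free quantities were global-median-normalised. Values are average log2 fragment/vehicle ratios by unpaired t-test, using proteins with ≥2 unique peptides.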

[2] = target: T2, OTUD7B (UniProt Q6GQQ9)
T2 sequence (whole entry): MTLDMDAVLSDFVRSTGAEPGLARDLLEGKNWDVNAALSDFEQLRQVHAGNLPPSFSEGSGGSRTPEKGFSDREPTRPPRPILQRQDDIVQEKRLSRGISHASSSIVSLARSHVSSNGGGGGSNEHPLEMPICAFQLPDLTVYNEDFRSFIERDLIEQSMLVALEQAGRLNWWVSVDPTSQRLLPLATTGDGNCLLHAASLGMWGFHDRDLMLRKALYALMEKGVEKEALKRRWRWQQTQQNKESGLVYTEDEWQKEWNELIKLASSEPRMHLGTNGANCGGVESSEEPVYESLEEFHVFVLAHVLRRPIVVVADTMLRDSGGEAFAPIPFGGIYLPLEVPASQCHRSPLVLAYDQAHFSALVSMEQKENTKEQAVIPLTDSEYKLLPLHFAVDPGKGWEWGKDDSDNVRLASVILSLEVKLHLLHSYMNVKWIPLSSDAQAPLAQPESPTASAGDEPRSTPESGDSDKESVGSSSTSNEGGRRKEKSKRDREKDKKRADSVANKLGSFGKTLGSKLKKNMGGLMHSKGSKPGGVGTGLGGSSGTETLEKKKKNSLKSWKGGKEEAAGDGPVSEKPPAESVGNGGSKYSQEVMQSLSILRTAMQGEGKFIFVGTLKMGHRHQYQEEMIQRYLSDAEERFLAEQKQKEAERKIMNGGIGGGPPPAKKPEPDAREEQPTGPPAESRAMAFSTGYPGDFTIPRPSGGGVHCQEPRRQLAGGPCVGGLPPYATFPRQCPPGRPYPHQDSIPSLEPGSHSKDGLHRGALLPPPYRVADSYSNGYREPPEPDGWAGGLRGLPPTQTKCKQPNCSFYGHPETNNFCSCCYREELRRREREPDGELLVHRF
Procedure, shortened: as §1

[3] = target: PRPF8 (UniProt Q6P2Q9)
Procedure, shortened: as §1

[4] = target: T3, PSMD7 (UniProt P51665)
T3 sequence (whole entry): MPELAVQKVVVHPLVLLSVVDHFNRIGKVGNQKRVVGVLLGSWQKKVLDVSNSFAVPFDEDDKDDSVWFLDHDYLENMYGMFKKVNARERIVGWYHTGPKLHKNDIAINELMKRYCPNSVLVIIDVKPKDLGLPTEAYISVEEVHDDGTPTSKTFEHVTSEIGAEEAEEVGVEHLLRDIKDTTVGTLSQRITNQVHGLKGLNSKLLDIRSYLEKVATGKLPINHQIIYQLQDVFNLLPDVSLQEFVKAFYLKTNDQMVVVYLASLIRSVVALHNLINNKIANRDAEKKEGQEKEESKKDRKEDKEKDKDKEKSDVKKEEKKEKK
Procedure, shortened: as §1

[5] = target: UCHL1 (UniProt P09936)
Procedure, shortened: as §1

[6] = target: T4, UCHL3 (UniProt P15374)
T4 sequence (whole entry): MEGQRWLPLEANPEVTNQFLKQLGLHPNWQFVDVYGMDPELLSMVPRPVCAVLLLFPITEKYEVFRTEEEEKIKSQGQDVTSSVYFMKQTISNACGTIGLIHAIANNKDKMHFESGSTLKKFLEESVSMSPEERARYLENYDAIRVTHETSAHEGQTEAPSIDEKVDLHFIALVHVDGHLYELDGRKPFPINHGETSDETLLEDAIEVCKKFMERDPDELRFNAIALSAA
Procedure, shortened: as §1

[7] = target: T5, UCHL5 (UniProt Q9Y5K5)
T5 sequence (whole entry): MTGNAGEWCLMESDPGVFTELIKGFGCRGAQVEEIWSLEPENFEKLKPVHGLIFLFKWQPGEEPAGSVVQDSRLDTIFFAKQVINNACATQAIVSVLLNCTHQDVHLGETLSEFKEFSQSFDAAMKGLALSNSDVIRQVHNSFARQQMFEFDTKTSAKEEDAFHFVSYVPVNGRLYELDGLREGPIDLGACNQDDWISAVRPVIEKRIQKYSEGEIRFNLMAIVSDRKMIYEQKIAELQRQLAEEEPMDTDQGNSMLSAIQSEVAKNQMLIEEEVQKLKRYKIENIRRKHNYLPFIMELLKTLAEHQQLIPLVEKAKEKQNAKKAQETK
Procedure, shortened: as §1

[8] = target: USP10 (UniProt Q14694)
Procedure, shortened: as §1

[9] = target: T6, USP15 (UniProt Q9Y4E8)
T6 sequence (whole entry): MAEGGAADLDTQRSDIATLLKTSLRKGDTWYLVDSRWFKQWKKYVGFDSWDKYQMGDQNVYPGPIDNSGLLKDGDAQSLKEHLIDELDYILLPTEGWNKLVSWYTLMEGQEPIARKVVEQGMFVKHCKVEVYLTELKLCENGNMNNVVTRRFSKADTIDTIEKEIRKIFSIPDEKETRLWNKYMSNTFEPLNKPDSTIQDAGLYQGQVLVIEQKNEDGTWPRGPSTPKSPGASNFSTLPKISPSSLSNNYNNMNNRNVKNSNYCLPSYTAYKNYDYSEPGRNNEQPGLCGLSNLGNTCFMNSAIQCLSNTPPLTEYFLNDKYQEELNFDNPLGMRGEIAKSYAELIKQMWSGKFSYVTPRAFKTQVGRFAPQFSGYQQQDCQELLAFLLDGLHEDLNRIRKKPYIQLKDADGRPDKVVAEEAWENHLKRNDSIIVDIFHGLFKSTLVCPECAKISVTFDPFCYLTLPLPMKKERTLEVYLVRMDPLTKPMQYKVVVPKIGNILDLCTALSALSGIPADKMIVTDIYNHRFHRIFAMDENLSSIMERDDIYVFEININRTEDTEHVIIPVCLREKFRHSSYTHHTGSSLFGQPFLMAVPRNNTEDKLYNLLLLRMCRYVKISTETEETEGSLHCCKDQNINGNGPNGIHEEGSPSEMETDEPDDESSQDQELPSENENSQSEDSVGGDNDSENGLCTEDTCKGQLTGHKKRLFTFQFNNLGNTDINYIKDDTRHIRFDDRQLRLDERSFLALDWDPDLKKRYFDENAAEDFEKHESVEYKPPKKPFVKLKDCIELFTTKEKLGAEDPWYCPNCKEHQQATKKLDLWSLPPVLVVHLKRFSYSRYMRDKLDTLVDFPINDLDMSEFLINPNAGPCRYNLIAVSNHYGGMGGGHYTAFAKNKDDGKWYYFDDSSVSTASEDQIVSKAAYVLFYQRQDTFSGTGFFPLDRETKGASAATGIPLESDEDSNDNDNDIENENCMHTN
Procedure, shortened: as §1

[10] = target: USP16 (UniProt Q9Y5T5)
Procedure, shortened: as §1

Measured: log2 ratio of Biotin-Ahx-Ub-VS probe labelling

Sequence of USP16 (Q9Y5T5 whole entry, looked up): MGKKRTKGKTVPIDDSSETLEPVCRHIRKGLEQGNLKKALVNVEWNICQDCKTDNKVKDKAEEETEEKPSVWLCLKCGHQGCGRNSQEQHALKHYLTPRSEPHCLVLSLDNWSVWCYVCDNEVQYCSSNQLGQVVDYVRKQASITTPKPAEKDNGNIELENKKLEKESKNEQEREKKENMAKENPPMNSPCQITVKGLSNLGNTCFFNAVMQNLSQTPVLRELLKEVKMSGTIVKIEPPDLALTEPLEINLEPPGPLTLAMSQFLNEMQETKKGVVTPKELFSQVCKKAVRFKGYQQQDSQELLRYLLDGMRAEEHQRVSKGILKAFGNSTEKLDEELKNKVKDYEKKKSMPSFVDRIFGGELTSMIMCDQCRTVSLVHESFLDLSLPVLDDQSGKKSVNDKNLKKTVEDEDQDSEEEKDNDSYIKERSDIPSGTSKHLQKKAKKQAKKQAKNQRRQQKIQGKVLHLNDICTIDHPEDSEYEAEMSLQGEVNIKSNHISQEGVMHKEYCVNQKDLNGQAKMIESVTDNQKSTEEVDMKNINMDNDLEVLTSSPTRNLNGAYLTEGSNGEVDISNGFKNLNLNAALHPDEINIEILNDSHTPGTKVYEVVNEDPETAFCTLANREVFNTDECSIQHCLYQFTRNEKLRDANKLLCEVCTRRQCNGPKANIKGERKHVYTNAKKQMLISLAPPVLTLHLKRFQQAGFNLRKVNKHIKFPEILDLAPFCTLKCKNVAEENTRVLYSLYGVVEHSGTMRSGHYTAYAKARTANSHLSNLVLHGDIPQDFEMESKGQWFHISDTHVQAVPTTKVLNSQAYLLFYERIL
Sequence of USP10 (Q14694 whole entry): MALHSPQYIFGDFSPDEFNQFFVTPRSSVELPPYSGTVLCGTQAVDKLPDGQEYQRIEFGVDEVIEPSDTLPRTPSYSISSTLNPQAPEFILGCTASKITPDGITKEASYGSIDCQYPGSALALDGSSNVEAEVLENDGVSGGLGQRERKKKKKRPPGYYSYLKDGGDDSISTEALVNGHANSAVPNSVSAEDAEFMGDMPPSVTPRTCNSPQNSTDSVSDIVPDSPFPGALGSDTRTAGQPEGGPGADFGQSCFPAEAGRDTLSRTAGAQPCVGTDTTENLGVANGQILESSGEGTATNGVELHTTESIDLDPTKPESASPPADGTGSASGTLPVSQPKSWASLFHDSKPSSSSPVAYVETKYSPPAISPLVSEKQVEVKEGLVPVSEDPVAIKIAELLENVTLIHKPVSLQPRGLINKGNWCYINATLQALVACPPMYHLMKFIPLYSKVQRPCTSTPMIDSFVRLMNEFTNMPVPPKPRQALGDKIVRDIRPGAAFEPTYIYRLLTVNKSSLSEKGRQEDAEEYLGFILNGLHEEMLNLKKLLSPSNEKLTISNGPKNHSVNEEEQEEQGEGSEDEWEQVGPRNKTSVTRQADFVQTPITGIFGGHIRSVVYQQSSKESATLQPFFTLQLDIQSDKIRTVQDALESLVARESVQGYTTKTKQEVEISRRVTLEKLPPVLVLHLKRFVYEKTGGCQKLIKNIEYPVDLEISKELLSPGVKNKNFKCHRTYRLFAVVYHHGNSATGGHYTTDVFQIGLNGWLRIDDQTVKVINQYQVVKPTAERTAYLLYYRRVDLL
Sequence of UCHL1 (P09936 whole entry, looked up): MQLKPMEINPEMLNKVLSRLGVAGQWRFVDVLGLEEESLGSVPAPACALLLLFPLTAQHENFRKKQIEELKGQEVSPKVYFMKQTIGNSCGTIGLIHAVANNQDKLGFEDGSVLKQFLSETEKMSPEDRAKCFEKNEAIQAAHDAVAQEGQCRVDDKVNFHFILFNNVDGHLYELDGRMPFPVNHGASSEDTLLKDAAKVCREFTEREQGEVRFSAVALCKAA

O=C(CCl)N1CCC(c2noc3cc(F)ccc23)CC1
inactive: [1] -0.0328 | [2] -0.608 | [3] -0.0836 | [4] -0.139 | [5] -0.799 | [6] 0.208 | [7] -0.186 | [8] -0.264 | [9] -0.468 | [10] -0.65
